From the supplement of paper PMC11383364

Each compound was assayed on SUM149 (assay: percent difference in area under dose-response curve of relative cell number, RPMI vs HPLM; higher = drug relatively more effective in HPLM than RPMI (negative = less effective in HPLM)). Conditions: treatment time: 72 h; dose range: 10-point, 1 nM to 20 µM; media compared: RPMI vs HPLM.
Experimental: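 SUM149 triple-negative breast cancer cells, 500 cells/well in 384-well plates, were grown in RPMI or human plasma-like medium (HPLM) with 5% dialyzed FBS. They were pin-transferred with an anticancer plus metabolic-inhibitor library in 10-point dose series (20 µM to 1 nM). After 72 h, cells were fixed, stained with bisbenzimide and counted by Acumen plate cytometry. The AUC of relative survival vs dose was computed per medium, and the percent difference in AUC between RPMI and HPLM is reported.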

| SMILES | percent difference in area under dose-response curve |
| --- | --- |
| CCOC(=O)[C@@H](N)CCC(=O)N[C@@H](CSCc1ccccc1)C(=O)N[C@@H](C(=O)OCC)c1ccccc1 [Telintra] | 2.03% |
| CC(=O)Nc1nc(C)c(-c2ccc(Cl)c(S(=O)(=O)NCCO)c2)s1 | -8.79% |
| CC(C)NCCCn1c(Sc2cc3c(cc2I)OCO3)nc2c(N)ncnc21 | -28.4% |
| c1ccc(Cn2nnc3c(Sc4nc5ccccc5o4)ncnc32)cc1 | 0.823% |
| CN1CCC(CNc2ccc3ncc(-c4cccc(OC(F)(F)F)c4)n3n2)CC1 [SGI1776_free_base] | -10.5% |
| Cc1cnc(-c2cnc(NCCNc3ccc(C#N)cn3)nc2-c2ccc(Cl)cc2Cl)[nH]1 | 7.14% |
| CC1=C(/C=C/C(C)=C/C=C/C(C)=C\C(=O)O)C(C)(C)CCC1 [Isotretinoin] | -4.74% |
| O=C(Nc1c[nH]nc1-c1nc2ccc(CN3CCOCC3)cc2[nH]1)NC1CC1 | -10.6% |
| C#Cc1cccc(Nc2ncnc3cc(OC)c(OCCCCCCC(=O)NO)cc23)c1 | 8.57% |
| COc1cc2nccc(Oc3ccc(NC(=O)Nc4cc(C)on4)c(Cl)c3)c2cc1OC [Tivozanib] | 7.69% |
| CN(c1ncccc1CNc1nc(Nc2ccc3c(c2)CC(=O)N3)ncc1C(F)(F)F)S(C)(=O)=O | -16.2% |
| COc1ccccc1-c1cc(Nc2cccc(CS(N)(=O)=O)c2)ncn1 | -3.21% |
| CC(=O)Nc1cccc(-n2c(=O)n(C3CC3)c(=O)c3c(Nc4ccc(I)cc4F)n(C)c(=O)c(C)c32)c1 | -18.1% |
| Cc1ccc(C(=O)N(CCCN)[C@@H](c2oc3cc(Cl)ccc3c(=O)c2Cc2ccccc2)C(C)C)cc1 | -42.1% |
| Clc1ccc(C(c2ccccc2Cl)C(Cl)Cl)cc1 (stereo not given) [Mitotane] | -3.24% |
| Cc1nc2c(-c3cnc(N)nc3)nc(N3CCOCC3)nc2n1C(C)C | -7.54% |
| OCCN(CCO)c1nc(N2CCCCC2)c2nc(N(CCO)CCO)nc(N3CCCCC3)c2n1 [Dipyridamole] | 2.66% |
| O=C(Nc1ccccc1-c1cn2c(CN3CCNCC3)csc2n1)c1cnc2ccccc2n1 | -8.03% |
| Cc1cc2c(F)c(Oc3ncnn4cc(OC[C@@H](C)O)c(C)c34)ccc2[nH]1 [Brivanib] | -2.59% |
| CN1CCN(c2nc(C3=C(c4c[nH]c5ccccc45)C(=O)NC3=O)c3ccccc3n2)CC1 [Sotrastaurin] | 9.13% |

| SMILES | percent difference in area under dose-response curve |
| --- | --- |
| Cc1ccc(NC(=O)c2ccc(CN3CCN(C)CC3)cc2)cc1Nc1nccc(-c2cccnc2)n1 [Imatinib] | -5.87% |
| O=C(NOCC1CC1)c1ccc(F)c(F)c1Nc1ccc(I)cc1Cl | 4.08% |
| CCc1nc(N)nc(N)c1-c1ccc(Cl)cc1 [Pyrimethamine] | 33.6% |
| CCC(C)(C)C(=O)O[C@H]1C[C@@H](C)C=C2C=C[C@H](C)[C@H](CC[C@@H]3C[C@@H](O)CC(=O)O3)[C@H]21 [Simvastatin] | -12.1% |
| CNC(=O)c1ccccc1Sc1ccc2c(/C=C/c3ccccn3)n[nH]c2c1 [Axitinib] | -0.398% |
| Cc1[nH]c(/C=C2\C(=O)Nc3ccc(S(=O)(=O)N(C)c4cccc(Cl)c4)cc32)c(C)c1C(=O)N1CCN(C)CC1 | -9.77% |
| COC(=O)Nc1nc2cc(C(=O)c3cccs3)ccc2[nH]1 [Nocodazole] | -17.2% |
| COc1c(C)cnc(Cn2cnc3c(Cl)nc(N)nc32)c1C | -26.2% |
| O=C(O[C@@H]1Cc2c(O)cc(O)cc2O[C@@H]1c1cc(O)c(O)c(O)c1)c1cc(O)c(O)c(O)c1 [_Epigallocatechin_gallate] | 3.46% |
| O=c1[nH]cc(F)c(=O)[nH]1 [Adrucil] | 1.58% |
| C=C(c1ccc(C(=O)O)cc1)c1cc2c(cc1C)C(C)(C)CCC2(C)C [Bexarotene] | -2.87% |
| Cc1ccc(NC(=O)c2ccc(CN3CCN(C)CC3)cc2)cc1Nc1nccc(-c2cccnc2)n1 [Imatinib_Mesylate] | -3.71% |
| N#Cc1c(NC(=O)c2cccc3ccccc23)sc2c1CCCC2 [JNK_Inhibitor_IX] | -13.1% |
| CNCCC(Oc1ccc(C(F)(F)F)cc1)c1ccccc1 (stereo not given) [Fluoxetine] | 0.518% |
| Cc1ccc(NC(=O)c2cccc(C(C)(C)C#N)c2)cc1Nc1ccc2ncn(C)c(=O)c2c1 | -22.2% |
| CC(C)(C)c1cc(NC(=O)Nc2ccc(-c3cn4c(n3)sc3cc(OCCN5CCOCC5)ccc34)cc2)no1 [Quizartinib] | -0.334% |
| CC(C)C[C@H](NC(=O)CNC(=O)c1cc(Cl)ccc1Cl)B1OC(=O)C(CC(=O)O)(CC(=O)O)O1 | -1.48% |
| COc1cc2c(cc1O)CC[C@@H]1[C@@H]2CC[C@]2(C)[C@@H](O)CC[C@@H]12 [2Methoxyestradiol] | -12% |
| CCC1=C[C@@H]2CN(C1)Cc1c([nH]c3ccccc13)[C@@](C(=O)OC)(c1cc3c(cc1OC)N(C)[C@H]1[C@@](O)(C(=O)OC)[C@H](OC(C)=O)[C@]4(CC)C=CCN5CC[C@]31[C@@H]54)C2 [Vinorelbine_Tartrate] | -41% |
| CC[C@@H]1C(=O)N(C)c2cnc(Nc3ccc(C(=O)NC4CCN(C)CC4)cc3OC)nc2N1C1CCCC1 | -23% |
